Test results taken from the supplement of paper PMC3334620.
Over roughly 33,000 sequences, “E-score (-0.5 to 0.5)” has its median near -0.043; the highest 2% begin near 0.37. The list comes from a sample in which the highest values are over-represented; it also holds similar and randomly drawn sequences.

Target: T1, Upc2 (UniProt Q12151)
T1 sequence: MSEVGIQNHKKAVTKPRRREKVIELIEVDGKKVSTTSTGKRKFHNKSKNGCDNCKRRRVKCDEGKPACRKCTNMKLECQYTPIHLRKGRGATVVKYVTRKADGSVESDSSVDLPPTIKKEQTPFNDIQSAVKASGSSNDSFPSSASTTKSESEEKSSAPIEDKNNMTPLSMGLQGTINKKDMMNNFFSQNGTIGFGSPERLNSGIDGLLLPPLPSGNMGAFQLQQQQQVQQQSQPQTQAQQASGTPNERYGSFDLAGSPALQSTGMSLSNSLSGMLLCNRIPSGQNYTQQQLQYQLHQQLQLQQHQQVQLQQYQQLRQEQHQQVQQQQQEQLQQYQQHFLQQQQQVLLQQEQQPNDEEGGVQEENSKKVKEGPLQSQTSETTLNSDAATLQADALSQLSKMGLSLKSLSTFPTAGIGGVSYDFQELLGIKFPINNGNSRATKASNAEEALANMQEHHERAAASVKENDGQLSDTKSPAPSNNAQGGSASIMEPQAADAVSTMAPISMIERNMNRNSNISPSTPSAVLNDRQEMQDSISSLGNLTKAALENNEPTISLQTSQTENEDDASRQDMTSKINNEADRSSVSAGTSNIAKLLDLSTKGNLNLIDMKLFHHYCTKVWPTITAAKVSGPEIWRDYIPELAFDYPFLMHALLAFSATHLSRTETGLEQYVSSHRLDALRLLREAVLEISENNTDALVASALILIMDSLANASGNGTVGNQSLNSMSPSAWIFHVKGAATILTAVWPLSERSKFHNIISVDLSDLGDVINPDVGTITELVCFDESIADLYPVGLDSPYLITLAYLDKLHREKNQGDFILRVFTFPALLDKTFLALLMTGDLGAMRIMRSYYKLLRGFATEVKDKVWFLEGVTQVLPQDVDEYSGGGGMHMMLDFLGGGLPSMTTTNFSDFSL
Assay: PBM E-score (8-mer binding enrichment) (E-score (-0.5 to 0.5)); higher = stronger / more preferred TF binding
Conditions: protein concentration: 200 nM; construct: GST-full length
Procedure: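 Universal 'all 10-mer' protein binding microarrays (Agilent AMADID 015681) probed with GST-tagged S. cerevisiae TFs (full-length or DBD) made by in vitro transcription/translation (PURExpress), about 100-200 nM. Bound TF was detected with fluorescent anti-GST. Each ungapped 8-mer (which stands for itself and its reverse complement) is scored by the PBM enrichment score (E-score), a modified Wilcoxon-Mann-Whitney statistic from -0.5 to +0.5, computed with the Universal PBM Analysis Suite. Scale: above 0.35 generally sequence-specific binding.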

| Sequence | PBM E-score |
| --- | --- |
| CGTACACA | 0.418 |
| CCATACAA | -0.09 |
| AGAACGTC | -0.066 |
| GGCGTAGA | 0.048 |
| CAGACTGA | -0.0971 |
| TGCATGAA | 0.0372 |
| GTACTCTA | -0.0205 |
| CGTACCAA | 0.392 |
| TCTTGAAA | 0.0803 |
| ACGAGGTA | 0.382 |
| AACTACCT | -0.152 |
| CGCCTTAG | -0.169 |
| GTGGATAA | -0.151 |
| AGTTAGCA | -0.0102 |
| ATTAAACC | -0.0396 |
| GATACGGC | 0.324 |
| GGATGCTA | -0.0482 |
| TATACGGA | 0.47 |
| ATCGACAA | 0.0687 |
| AATCCATG | -0.252 |
| GCGTACCC | 0.244 |
| ACGAGTGG | 0.295 |
| GAAATGTC | -0.0124 |
| AAGAATCT | -0.148 |
| ACCGTTTC | 0.244 |

| Sequence | PBM E-score |
| --- | --- |
| ACTGTACC | -0.077 |
| GAACGAAC | 0.441 |
| CTCTCGTA | 0.453 |
| CCGCTGGA | -0.0874 |
| CATAAACG | 0.462 |
| GACGCTCC | -0.0386 |
| AGTTAAAG | 0.0271 |
| TACATCGA | 0.038 |
| CGCCTTAC | 0.155 |
| CCGAGCCG | 0.106 |
| CTTTATAC | 0.303 |
| ACTTTTCA | -0.0685 |
| ATCTCGTC | 0.123 |
| TCAGACAA | -0.17 |
| ATCGCTTA | 0.364 |
| CCTAGCGA | -0.299 |
| AGTACGAC | 0.409 |
| GAGGTAGA | -0.0305 |
| GCCGTTTA | 0.465 |
| CTAGACCA | -0.217 |
| ATAGACAT | -0.151 |
| CGGTACCA | -0.0953 |
| AGTACGAT | 0.345 |
| AACGTCGA | 0.202 |
| CTTACGCA | 0.146 |

| Sequence | PBM E-score |
| --- | --- |
| GTCGTAAC | 0.408 |
| AGCGACTA | 0.154 |
| GACGAGCC | -0.00056 |
| AGCGTACA | 0.301 |
| ATTTAACA | 0.0412 |
| CAGGACTC | -0.0969 |
| ACATAGTG | -0.128 |
| AGACGAAG | 0.0695 |
| CTAAGCGC | 0.14 |
| GGACGACA | -0.266 |
| ACTATACT | 0.152 |
| CTATATAC | 0.358 |
| GGTCGTAC | 0.462 |
| CCACGATA | -0.0526 |
| ACTCGTTC | 0.46 |
| CGCCGTTC | 0.339 |
| AGTACCCC | -0.00507 |
| TAATTACA | -0.0323 |
| TGTATCAA | -0.0549 |
| CGTTCAAA | 0.369 |
| CTTACGAA | 0.399 |
| AACGAAAC | 0.37 |
| GGACGACC | -0.212 |
| CACACTTA | -0.00527 |
| AGTAAAAG | 0.168 |

| Sequence | PBM E-score |
| --- | --- |
| AAAGAGTT | -0.235 |
| AGTATAAA | 0.238 |
| ACACGGGC | -0.0605 |
| AATCGTGC | 0.229 |
| AAAAAACA | -0.00292 |
| TGCGAGCA | 0.21 |
| ATTGGAAC | -0.0244 |
| AATTCGTA | 0.433 |
| ATAACGAA | 0.197 |
| GGCGTCTA | -0.152 |
| GAAGGCGC | -0.132 |
| CCTCGTCA | 0.108 |
| AATATCTG | -0.124 |
| ACCGACCG | 0.13 |
| GTACGCGA | 0.347 |
| AACGAAGG | 0.401 |
| ACGTACCG | 0.272 |
| CACGATAC | 0.197 |
| GGTCGTGA | -0.0444 |
| GTTTCACA | 0.00208 |
| GTTCGTGA | 0.0858 |
| CGACCAGA | 0.0386 |
| AGCCAATC | -0.0383 |
| CGGAACAA | 0.0835 |
| ACCGACGG | 0.108 |

| Sequence | PBM E-score |
| --- | --- |
| AGTCAAGG | -0.208 |
| AGGAACGA | 0.449 |
| TACGAGTA | 0.453 |
| CCTGCTTC | -0.109 |
| GATTCGGA | 0.11 |
| AGAAACGC | -0.037 |
| ACGAGTAA | 0.348 |
| CCATTCTA | -0.068 |
| CAGGTGAG | -0.277 |
| AGCGACGA | 0.185 |
| ACTCGACA | 0.0576 |
| CAGAAAGA | -0.00388 |
| ACGACTCA | 0.29 |
| CAGTTGAG | -0.255 |
| AGTACACA | 0.143 |
| AGTGTACA | -0.0815 |
| ACCGGTTA | 0.118 |
| TGTACAAA | 0.0122 |
| AATCGTCC | -0.0549 |
| CATACAAA | 0.114 |
| CGGGAACA | 0.184 |
| CCCTAGCA | -0.26 |
| CAGTCGGA | -0.016 |
| ACCGATGA | 0.0812 |
| CCTCGTTC | 0.46 |

| Sequence | PBM E-score |
| --- | --- |
| CCGTCCAC | -0.0949 |
| GGACGTAC | 0.138 |
| AACGTCGG | 0.176 |
| GGTATATA | 0.152 |
| CAGGTACC | -0.112 |
| ATTTATAC | 0.41 |
| ACCGTTTA | 0.458 |
| AACACCTT | 0.0752 |
| ACACGATA | 0.15 |
| AAGCGACT | 0.243 |
| AATCGTAT | 0.44 |
| ACGGTACC | 0.0672 |
| AACGCTGA | 0.0761 |
| ACCCGTAG | -0.11 |
| AGTATGCC | -0.189 |
| ATAGCGAC | 0.17 |
| TTACGGAA | 0.258 |
| CGGTCGTA | 0.442 |
| ACTTCACG | 0.0222 |
| TGCGACAA | 0.141 |
| CCCTGCGC | -0.276 |
| ATAACGAT | 0.144 |
| GGAACTGA | -0.0729 |
| CTGTACTC | 0.00852 |
| CTAAGCTA | 0.015 |

| Sequence | PBM E-score |
| --- | --- |
| ATTTCTAA | -0.105 |
| ACGAAACT | 0.382 |
| CTACAACC | 0.0888 |
| CAGCCTCA | -0.0411 |
| GTTAACTA | 0.157 |
| AGAAGTTG | 0.0297 |
| GACGAAAA | 0.177 |
| ACATTCGT | 0.375 |
| CGACTGAA | 0.184 |
| ACCGATAA | 0.158 |
| AACGAGAG | 0.425 |
| CCGTACAG | 0.418 |
| AAGTATAC | 0.306 |
| CGAAACGC | 0.15 |
| CTCGCTGA | -0.136 |
| ACCGAGCT | 0.186 |
| TCGTATCA | 0.463 |
| CTTGATCA | -0.14 |
| CGAACGCC | 0.0792 |
| AGCTTGAT | -0.129 |
| CCTACGAG | 0.341 |
| TACGAGGA | 0.464 |
